We go through six molecules from PubChem BioAssay.

Molecules are shown by their SMILES. Where “and” joins values, the source holds several entries; their conditions need not be identical. Equal entries are not always repeated. Records with an inconclusive call do not appear. Calls of active or inactive are those of the source. Unless noted, no rule for the calls is given here.

The target of assay [1] is ATP-dependent translocase ABCB1 (Homo sapiens) (UniProt P08183). In words: P-glycoprotein substrate transport blockade – cell-based (AID 377; in the data active = fluorescence slope change above about 50%). As to conditions: MDR1-expressing cells, fluorescent substrate accumulation slope; stronger effect = higher value; concentration not given here.
ATP-dependent translocase ABCB1 (Homo sapiens), sequence (P08183 whole entry, looked up): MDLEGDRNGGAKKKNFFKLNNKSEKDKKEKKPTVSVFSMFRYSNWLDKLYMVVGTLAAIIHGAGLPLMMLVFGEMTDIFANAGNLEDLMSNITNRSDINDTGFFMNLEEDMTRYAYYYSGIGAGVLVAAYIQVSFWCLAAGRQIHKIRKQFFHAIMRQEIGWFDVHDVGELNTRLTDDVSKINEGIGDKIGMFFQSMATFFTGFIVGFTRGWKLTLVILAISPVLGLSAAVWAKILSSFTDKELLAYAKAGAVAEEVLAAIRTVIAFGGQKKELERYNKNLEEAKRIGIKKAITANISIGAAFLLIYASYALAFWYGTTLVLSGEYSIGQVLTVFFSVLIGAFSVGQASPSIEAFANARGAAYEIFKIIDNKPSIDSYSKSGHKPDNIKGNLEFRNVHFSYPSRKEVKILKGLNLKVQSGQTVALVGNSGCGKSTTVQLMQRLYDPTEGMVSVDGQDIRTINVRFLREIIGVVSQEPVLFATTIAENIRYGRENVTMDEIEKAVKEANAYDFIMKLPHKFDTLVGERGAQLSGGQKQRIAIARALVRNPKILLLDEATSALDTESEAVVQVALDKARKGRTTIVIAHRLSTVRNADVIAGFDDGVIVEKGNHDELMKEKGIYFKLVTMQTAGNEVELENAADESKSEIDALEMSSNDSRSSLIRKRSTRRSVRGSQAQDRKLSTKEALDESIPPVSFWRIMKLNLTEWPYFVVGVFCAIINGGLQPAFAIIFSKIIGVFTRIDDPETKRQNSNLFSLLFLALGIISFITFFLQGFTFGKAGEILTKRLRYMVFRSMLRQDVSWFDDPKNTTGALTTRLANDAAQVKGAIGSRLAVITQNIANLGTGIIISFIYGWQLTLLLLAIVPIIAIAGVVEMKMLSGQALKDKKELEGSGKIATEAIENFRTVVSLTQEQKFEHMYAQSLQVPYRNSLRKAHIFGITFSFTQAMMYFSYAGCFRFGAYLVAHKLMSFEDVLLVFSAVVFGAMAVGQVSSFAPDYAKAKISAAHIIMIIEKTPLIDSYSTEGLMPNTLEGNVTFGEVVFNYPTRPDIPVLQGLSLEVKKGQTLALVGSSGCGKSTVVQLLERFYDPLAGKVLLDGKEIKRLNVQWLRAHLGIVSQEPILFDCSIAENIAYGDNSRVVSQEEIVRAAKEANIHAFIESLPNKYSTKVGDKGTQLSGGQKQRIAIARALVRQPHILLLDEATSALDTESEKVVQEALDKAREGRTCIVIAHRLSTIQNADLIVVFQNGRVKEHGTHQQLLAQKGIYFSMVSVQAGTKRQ
Assay [2] is described as follows: compounds altering circadian rhythm period length – cell-based, LOPAC library, luminescence reporter (AID 2774).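 Also: values are relative to mean of DMSO wells on each plate.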 To be noted: circadian reporter cells, at 7 µM, actives lie on both sides.
A short description of assay [3]: compounds altering viability of human ES cells (AID 493140).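 Also: cells exposed to compounds for four days before counting.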 As to conditions: human embryonic stem cell survival screen; stronger effect = higher value.
The nature of assay [4]: P. berghei load reduction in hepatocytes – cell-based, HepG2, luciferase luminescence, HepG2 viability, primary screen (AID 624349; in the data active = parasite load remaining mostly below about 12%, no sharp cut-off; inactive = mostly above about 10%;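 also: 100% = mean of DMSO negative control wells on the same plate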). To be noted: P. berghei liver stage in HepG2, luciferase luminescence, concentration not given here; parasite load remaining: stronger effect = lower value; viability: measured here: HepG2 viability without parasites.
Assay [5] can be described thus: viability loss with induced miR-34 in A549 – imaging, A549 dox-inducible miR-34, nuclei and caspase counts, primary screen (AID 1347080;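 active = compounds whose cell count with miR-34 switched on is under 0.7 times the count with it off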). As to conditions: A549 miR-34 inducible, Hoechst nuclei count, 48 h.
The nature of assay [6]: galactose survival enhancers in mitochondrial complex I cybrids – cell-based, galactose medium, ATP luminescence, primary screen (AID 1645843;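 active = z-score of at least 1.8 in each of two replicates, scored against plate mean and spread of sample wells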;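 also: positive z means more ATP and so rescue of galactose-driven cybrid death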). As to conditions: complex I mutant cybrid cells, 72 h, stronger effect = higher value.
For assay [7], the system named is Hepatitis C virus NS3 helicase. Briefly: blockers of NS3h binding to ssDNA – biochemical, fluorescence polarization, LOPAC1280 library, primary screen (AID 687035; in the data active = inhibition above about 37%). To be noted: Purified HCV NS3 helicase, Cy5-dT15 ssDNA binding fluorescence polarization; stronger effect = higher value; concentration not given here.
Assay [8] is described as follows: compounds altering Cy5-DNA-NS3h complex signal – biochemical, LOPAC1280, artefact control for HCV NS3 helicase inhibitor project (AID 687037). To be noted: Cy5-DNA-NS3h complex fluorescence interference counterscreen. On the technique in general: Counterscreens check selectivity or assay interference.
The mark [9] stands for this setting: stronger effect = lower value, cell number ratio, induced over uninduced.
The mark [10] stands for this setting: measured here: relative caspase fold change +Dox/-Dox.
Where [11] appears, read: measured here: total cells with miR-34 induction, stronger effect = lower value.
[12] abbreviates: measured here: total cells without miR-34 induction.

For the molecule `COc1cc(=O)n(C)c2c(OCC(O)C(C)(C)O)cccc12` (centres undefined), the fluorescence slope change in assay [1] is -8.1% (inactive). In assay [2], the period change is -0.165 h (inactive). Further, the survival in assay [3] was 2.75 (inactive). In addition, the parasite load remaining in assay [4] is 88% (inactive). In addition, the viability in assay [4] was 97.7%. For the same molecule, the fold change is 0.801 (inactive) in assay [5] (setting [9]) and 1.04 in assay [5] (setting [10]). Besides, the cell count in assay [5] (setting [11]) was 8320; in assay [5] (setting [12]), 10400.

As for `CCOC(=O)C12CC1/C(=N/O)c1ccccc1O2` (centres undefined), the period change in assay [2] was -0.125 h (inactive). Also, the fold change is 1.06 (inactive) in assay [5] (setting [9]) and 2.7 in assay [5] (setting [10]). Moreover, the cell count in assay [5] (setting [11]) amounted to 9720; in assay [5] (setting [12]), 9140. The z-score in assay [6] was 0.485 (inactive).

With `COc1ccc(CCCOc2cc(CCn3ccnc3)ccc2OC)cc1`, the fold change in assay [5] (setting [9]) is 1.41 (inactive); in assay [5] (setting [10]), 0.402. The cell count stood at 3260 in assay [5] (setting [11]) and 2300 in assay [5] (setting [12]). Moreover, in assay [6], the z-score is -1.33 (inactive).

For the molecule `N#C/C(=C\c1ccc(O)c(O)c1)C(=O)c1ccc(O)c(O)c1`, the period change in assay [2] is -0.055 h (inactive). In addition, in assay [7], the inhibition is 100% (active). In addition, the fluorescence ratio (interference) in assay [8] was 1 (inactive). In addition, the figures for the fold change in assay [5] (setting [9]) and in assay [5] (setting [10]) were 0.979 (inactive) and 1.26, respectively. Further, the values for the cell count in assay [5] (setting [11]) and in assay [5] (setting [12]) were 9140 and 9340, respectively. Moreover, the z-score in assay [6] was -0.355 (inactive).

In the case of `CCCCCC(O)c1cccc(OCc2ccc3ccccc3n2)c1` (centres undefined), in assay [2], the period change was 0.015 h (inactive). In addition, the survival in assay [3] was 78.8 (inactive). In addition, the inhibition in assay [7] was 1% (inactive). In assay [8], the fluorescence ratio (interference) is 0.9 (inactive). The fold change in assay [5] (setting [9]) is 0.911 (inactive) and 0.978 (inactive); in assay [5] (setting [10]) it was 1.06 and 0.946. The cell count was 5590 and 5690 in assay [5] (setting [11]); 6140 and 5820 in assay [5] (setting [12]).

On to `COc1c2c(nc3ccccc13)OC(C(C)(O)CO)C2` (centres undefined), for which, in assay [2], the period change was 0.065 h (inactive). For the same molecule, the survival in assay [3] is 14.3 (inactive). The parasite load remaining in assay [4] is 78.4% (inactive). Besides, in assay [4], the viability was 73.1%. Also, the fold change is 0.919 (inactive) in assay [5] (setting [9]) and 0.535 in assay [5] (setting [10]). Further, the cell count in assay [5] (setting [11]) turned out to be 8340; in assay [5] (setting [12]), 9080.

What is called viability is the share of living cells, or the viability signal relative to a control. The inhibition is the percentage by which the read-out fell short of the control.
